Reference: PubChem BioAssay AID1159580 (chemical genetic matrix, 2015)
Several values for one entry are separate records, joined by “and”; a condition that tells them apart may be missing. Identical values can stand only once. Screen size: about 5,500 compounds; about 2,000 (36%) were called active. Another 18% or so got no clear call; they are omitted. Rule as the data show it: active = normalized growth mostly below about 0.91 (no sharp cut-off); inconclusive = no clear call, values can overlap the other calls; inactive = mostly above about 0.92. Some of the results follow.

Experiment: chemical genetic growth profiling, strain panel (AID 1159580);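 also: tested at 20 µM; growth read once vehicle control cultures reached saturation at 30 °C; 1 = growth at the plate median or of vehicle wells; lower values mean less growth of the strain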
Conditions: S. cerevisiae deletion strains, growth OD

Measured: normalized growth

C[C@H]1C(=O)O[C@@H]2CCN3CC=C(COC(=O)[C@](C)(O)[C@]1(C)O)[C@H]23
inactive: locus YAL021C, strain ccr4, stronger effect = lower value 1 | locus YAL026C, strain drs2, stronger effect = lower value 0.991 | locus YAL030W, strain snc1, stronger effect = lower value 0.989 | locus YBL061C, strain skt5, stronger effect = lower value 0.995 | locus YBR009C, strain hhf1, stronger effect = lower value 0.993 | locus YBR021W, strain FUR4, stronger effect = lower value 0.978 | locus YBR023C, strain chs3, stronger effect = lower value 0.995 | locus YBR171W, strain sec66, stronger effect = lower value 0.987 | locus YBR229C, strain ROT2, stronger effect = lower value 0.989 | locus YBR231C, strain swc5, stronger effect = lower value 0.984 | locus YBR279W, strain paf1, stronger effect = lower value 0.99 | locus YCL011C, strain gbp2, stronger effect = lower value 0.997 | locus YCL016C, strain dcc1, stronger effect = lower value 0.999 | locus YCL029C, strain bik1, stronger effect = lower value 0.99 | locus YCL069W, strain vba3, stronger effect = lower value 0.995 | locus YCR088W, strain abp1, stronger effect = lower value 0.992 | locus YDL005C, strain med2, stronger effect = lower value 0.992 | locus YDL035C, strain GPR1, stronger effect = lower value 0.999 | locus YDL040C, strain nat1, stronger effect = lower value 0.991 | locus YDL074C, strain BRE1, stronger effect = lower value 1.02 | locus YDL101C, strain DUN1, stronger effect = lower value 0.99 | locus YDL134C, strain PPH21, stronger effect = lower value 0.968 | locus YDL185W, strain tfp1, stronger effect = lower value 0.984 | locus YDL192W, strain arf1, stronger effect = lower value 0.981 | locus YDR001C, strain nth1, stronger effect = lower value 0.99 | locus YDR069C, strain doa4, stronger effect = lower value 0.99 | locus YDR101C, strain arx1, stronger effect = lower value 0.994 | locus YDR137W, strain rgp1, stronger effect = lower value 0.972 | locus YDR159W, strain sac3, stronger effect = lower value 0.984 | locus YDR162C, strain NBP2, stronger effect = lower value 0.996 | locus YDR195W, strain ref2 0.945 | locus YDR297W, strain sur2, stronger effect = lower value 0.998 | locus YDR318W, strain mcm21, stronger effect = lower value 0.996 | locus YDR334W, strain swr1, stronger effect = lower value 0.995 | locus YDR335W, strain msn5, stronger effect = lower value 0.989 | locus YDR388W, stronger effect = lower value 0.997 | locus YDR392W, strain spt3, stronger effect = lower value 0.995 | locus YDR502C, strain sam2, stronger effect = lower value 0.99 | locus YEL003W, strain gim4, stronger effect = lower value 0.991 | locus YEL037C, strain rad23, stronger effect = lower value 0.996 | locus YEL061C, strain CIN8 (second series), stronger effect = lower value 0.99 | locus YEL061C, strain CIN8, stronger effect = lower value 0.995 | locus YER015W, strain faa2, stronger effect = lower value 0.998 | locus YER016W, strain bim1, stronger effect = lower value 0.989 | locus YER110C, stronger effect = lower value 0.986 | locus YER111C, strain swi4, stronger effect = lower value 0.969 | locus YER155C, strain BEM2 (second series), stronger effect = lower value 0.937 | locus YER155C, strain BEM2, stronger effect = lower value 0.988 | locus YER167W, strain BCK2, stronger effect = lower value 0.982 | locus YFR010W, strain ubp6, stronger effect = lower value 0.99 | locus YGL078C, strain dbp3, stronger effect = lower value 0.988 | locus YGL086W, strain mad1, stronger effect = lower value 1.01 | locus YGL167C, strain pmr1, stronger effect = lower value 0.994 | locus YGL173C, strain kem1, stronger effect = lower value 0.994 | locus YGL227W, strain vid30, stronger effect = lower value 0.982 | locus YGL240W, strain doc1, stronger effect = lower value 0.987 | locus YGL248W, strain PDE1, stronger effect = lower value 0.997 | locus YGL253W, strain hxk2, stronger effect = lower value 0.994 | locus YGR135W, strain pre9, stronger effect = lower value 0.987 | locus YGR229C, strain SMI1, stronger effect = lower value 1 | locus YGR252W, strain gcn5, stronger effect = lower value 0.98 | locus YHR013C, strain ard1, stronger effect = lower value 1 | locus YHR027C, strain rpn1, stronger effect = lower value 0.991 | locus YHR030C, strain SLT2, stronger effect = lower value 0.986 and 0.998 | locus YHR079C, strain IRE1 (second series), stronger effect = lower value 0.994 | locus YHR079C, strain IRE1, stronger effect = lower value 0.985 | locus YHR094C, strain hxt1, stronger effect = lower value 0.991 | locus YHR129C, strain ARP1, stronger effect = lower value 0.989 | locus YHR142W, strain chs7, stronger effect = lower value 1 | locus YHR200W, strain rpn10, stronger effect = lower value 0.991 | locus YIL066C, strain RNR3, stronger effect = lower value 0.992 | locus YIL073C, strain SPO22, stronger effect = lower value 0.969 | locus YIL125W, strain kgd1, stronger effect = lower value 0.995 | locus YIR030C, strain dcg1, stronger effect = lower value 0.99 | locus YJL092W, strain hpr5, stronger effect = lower value 0.97 | locus YJL095W, strain BCK1 (second series), stronger effect = lower value 0.984 | locus YJL095W, strain BCK1, stronger effect = lower value 1.02 and 1 | locus YJL115W, strain asf1, stronger effect = lower value 0.969 | locus YJL129C, strain trk1, stronger effect = lower value 0.968 | locus YJL134W, strain LCB3, stronger effect = lower value 0.994 | locus YJL154C, strain vps35, stronger effect = lower value 0.991 | locus YJL164C, strain tpk1, stronger effect = lower value 1.01 | locus YJL166W, strain qcr8, stronger effect = lower value 0.987 | locus YJL168C, strain set2, stronger effect = lower value 0.997 | locus YJL187C, strain SWE1 (second series), stronger effect = lower value 0.995 | locus YJL187C, strain SWE1, stronger effect = lower value 0.996 | locus YJR043C, strain POL32, stronger effect = lower value 1.01 | locus YJR066W, strain TOR1, stronger effect = lower value 0.944 | locus YKL009W, strain mrt4, stronger effect = lower value 0.983
